Screening data: PubChem, Sanford-Burnham Center for Chemical Genomics
PTK2B oligo ant = blocks oligomerization of human Pyk2 in cells; Q293 cells, Pyk2 FERM NanoBiT luminescence; active compounds read low; z-score (the deposit names both 25 µM and 10 µM); Q14289; 99,000 compounds, 0.83% hits; AID 1347419;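 active means Z-score of -3 or lower, scaled per plate to the spread of control and sample wells; inactive means z-score above -3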;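 further: negative z-score means lost luminescence so less FERM oligomerization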
CYP2C9 act = increases human cytochrome P450 2C9 activity. 96,000 compounds, 1.4% hits. activation factor at 5 µM. recombinant CYP2C9, luciferin-H conversion, luminescence; active compounds read high; factor 1 = untreated enzyme, 0 = blocked;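 active means activation factor of 2 or more for CYP2C9 at a 5 µM dose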
CYP2C9 inh = blocks human cytochrome P450 2C9 | P11712 | CYP2C9 Supersomes, luciferin-H conversion, luminescence | AID 777 | 96,000 compounds, 20% hits | inhibition, % at 5 µM;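 active means blocking of liver enzyme CYP2C9 beyond about 50% at 5 µM, limit read from the data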
CYP2C19 inhib = inhibitors of human CYP2C19; inhibition, % at 5 µM; AID 778; P33261; CYP2C19 Supersomes, luciferin-H EGE luminescence, 30 min; 96,000 compounds, 21% hits;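 active means CYP2C19 inhibition above a set limit at 5 µM in the primary screen, cut at about 50% in these data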
Target sequence (P33261 whole entry, looked up): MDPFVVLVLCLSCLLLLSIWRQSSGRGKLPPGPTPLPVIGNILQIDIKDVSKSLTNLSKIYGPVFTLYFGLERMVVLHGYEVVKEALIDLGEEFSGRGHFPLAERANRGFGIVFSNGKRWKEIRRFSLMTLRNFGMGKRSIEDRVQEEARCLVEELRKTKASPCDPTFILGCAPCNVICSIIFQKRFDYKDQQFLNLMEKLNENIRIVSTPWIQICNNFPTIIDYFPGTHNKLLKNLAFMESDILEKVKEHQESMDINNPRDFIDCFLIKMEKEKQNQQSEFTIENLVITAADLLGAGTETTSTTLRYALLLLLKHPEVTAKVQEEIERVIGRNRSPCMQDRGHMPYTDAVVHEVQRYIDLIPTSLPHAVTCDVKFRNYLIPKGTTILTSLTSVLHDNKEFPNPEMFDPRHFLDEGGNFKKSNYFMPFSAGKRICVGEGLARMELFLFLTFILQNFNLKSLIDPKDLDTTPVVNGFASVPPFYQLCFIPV
CYP2C19 activ = activators of human cytochrome P450 2C19; P33261; 96,000 tested, under 10 active; AID 1025; activation factor at 5 µM; recombinant CYP2C19, luciferin-H EGE luminescence; active compounds read high; 0 = fully inhibited enzyme, 1 = untreated enzyme;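 active means activation factor of at least 2 at 5 µM in the primary screen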
Numbers stand for hits; 0 = inactive; - = not tested or not shown. Only some compounds are listed: those with a hit (about 28% of all), similar ones and a draw of the others.

SMILES | PTK2B oligo ant | CYP2C9 act | CYP2C9 inh | CYP2C19 inhib | CYP2C19 activ
O=C(Cn1ncc2c1-c1ccccc1OC2)Nc1cccc(Cl)c1 | - | 0 | 0 | 56.1 | 0
CC(=O)c1sc(NC(=O)c2ccc(Cn3cc(Br)cn3)o2)nc1C | 0 | 0 | 78 | 0 | 0
FC(F)(F)c1nc(N2CCCC2)ncc1-c1nnnn1-c1ccccc1 | 0 | 0 | 51.6 | 82.3 | 0
COCCNc1nc2ccccc2nc1NS(=O)(=O)c1ccc(C)cc1C | 0 | 0 | 97.5 | 0 | 0
Cc1ccc(CNC(=O)CCSCCC(=O)NCc2ccc(C)cc2)cc1 | 0 | 0 | 70 | 0 | 0
CCOc1nc(N=C(N)N)nc2c(C)cccc12 | 0 | 0 | 0 | 0 | 0
O=C(NC1CCCC1)C1CCCN1C(=O)Nc1ccc(Cl)cc1 (stereo not drawn) | 0 | 0 | 0 | 0 | 0
CCc1c(C(=O)NCc2ccc3c(c2)OCO3)[nH]c(C)c1C(C)=O | 0 | 0 | 80.1 | 0 | 0
Cc1ccc2nc(/C(C#N)=C\c3ccc([N+](=O)[O-])o3)[nH]c2c1 | 0 | 0 | 0 | 0 | 0
COc1ccc(C(=O)c2nc3c(n2O)CCCCC3)cc1 | 0 | 0 | 0 | 0 | 0
COc1ccccc1-n1c(SCC(N)=O)nnc1-c1ccccc1 | 0 | 0 | 0 | 0 | 0
N#CC1=C2SCC(O)(c3ccccc3)N2C(=O)CC1c1ccccc1 (stereo not drawn) | 0 | 0 | 99 | 98 | 0
Cc1occc1C(=O)Nc1cccc2ccccc12 | 0 | - | - | - | -
CC(=O)NC(Cc1c[nH]c2ccccc12)C(=O)OCC(=O)Nc1ccc2c(c1)OCO2 (stereo not drawn) | 0 | 0 | 74 | 0 | 0
O=C(N1CCCC1)C12CC3CC(CC(C3)C1)C2 | 0 | - | - | - | -
Nc1nncn1C(=O)CCc1ccccc1 | 0 | 0 | 0 | 0 | 0
N#CC1=C(N)N=C(SCc2ccccc2)C(C(N)=O)C12CCCCC2 (stereo not drawn) | 0 | 0 | 0 | 0 | 0
CCOc1cccc(Nc2cc3n(c(=O)n2)CCc2cc(OC)c(OC)cc2-3)c1 | 0 | 0 | 0 | 0 | 0
CN(CC(=O)N1CCN(c2ccccn2)CC1)S(=O)(=O)c1ccc(Br)cc1 | 0 | 0 | 0 | 63.0 | 0
Cc1ccccc1OCC(=O)N(Cc1nc(-c2ccccc2)no1)C(C)C | 0 | 0 | 0 | 57.3 | 0
O=C(CSC1=Nc2ccccc2C2=NC(CC(=O)NCc3ccco3)C(=O)N12)NCC1CCCO1 (stereo not drawn) | 0 | 0 | 0 | 0 | 0
CN(CC(=O)Nc1ccncc1)S(=O)(=O)c1ccccc1 | 0 | 0 | 62.7 | 97.6 | 0
CCCCCCCOc1ccc(OC(=O)c2ccncc2)cc1 | 0 | 0 | 0 | 0 | 0
CCOC(=O)Nc1nnc(-c2ccc(OC)c(OC)c2)s1 | 0 | 0 | 0 | 0 | 0
CCC(=O)N1c2ccc(S(=O)(=O)CCC(=O)N3CCn4c3nc3ccccc34)cc2CC1C (stereo not drawn) | 0 | 0 | 0 | 0 | 0
SMILES | PTK2B oligo ant | CYP2C9 act | CYP2C9 inh | CYP2C19 inhib | CYP2C19 activ
CCN(CC)c1ncn(Cc2c(Cl)cccc2Cl)c2ncnc1-2 | 0 | 0 | 0 | 0 | 0
C=CCSc1nc2nc(C)cc(C)n2n1 | 0 | 0 | 0 | 0 | 0
N#Cc1nc(Cc2cccc3ccccc23)oc1NCCN1CCCCC1 | 0 | 0 | 0 | 0 | 0
O=C(Nc1ccc(Br)c(Cl)c1)c1ccco1 | 0 | 0 | 0 | 66 | 0
CCN(C(=O)c1ccc2c(OC)n(CC)nc2c1)c1ccc(OC)cc1 | - | 0 | 0 | 0 | 0
O=C(CN1CCOCC1)Nc1cccc(C(=O)Nc2cccc(C(F)(F)F)c2)c1 | 0 | 0 | 52 | 0 | 0
CCOC(=O)C1=C(C)NC(C)=C(C(=O)OCC)C1c1ccc(O)cc1 | 0 | 0 | 98 | 98 | 0
COc1ccc(NC(C)=O)cc1NC(=O)CSc1nnc(-c2ccc(F)cc2)n1N | 0 | 0 | 0 | 0 | 0
Cc1cccc(OCC(=O)Nc2cccc(O)c2)c1 | 0 | 0 | 0 | 79.0 | 0
O=C(CSc1ncnc2c1oc1ccccc12)NCc1ccc(F)cc1 | - | 0 | 72.4 | 65.4 | 0
Cc1cc(=O)[nH]c(Sc2c(-c3ccccc3)c3ccccc3[nH]c2=O)n1 | 0 | 0 | 0 | 0 | 0
O=[N+]([O-])c1ccc(N2CCCCC2)c(Cl)c1N1CCCCC1 | 0 | 0 | 50.5 | 0 | 0
O=C(Nc1ccc(Cl)c(Cl)c1)Oc1ccc(NC(=O)c2ccco2)cc1 | 0 | 0 | 0 | 0 | 0
CC(Sc1ncc(C#N)c(N)n1)C(=O)Nc1ccccc1 (stereo not drawn) | 0 | 0 | 0 | 0 | 0
CC(NC(=O)Cc1cccs1)c1ccc2c(c1)OCO2 (stereo not drawn) | 0 | 0 | 0 | 0 | 0
Nc1c(S(=O)(=O)c2cccc(Cl)c2)c2nc3ccccc3nc2n1CCN1CCOCC1 | 0 | 0 | 0 | 0 | 0
O=C(NC1(C(F)(F)F)NC(=O)N(c2ccc(F)cc2)C1=O)c1ccncc1 (stereo not drawn) | 0 | - | - | - | -
Cc1c(N/C(=N/S(=O)(=O)c2ccccc2)c2ccc(Cl)cc2)c(=O)n(-c2ccccc2)n1C | 0 | - | - | - | -
CC(C)(C)NC(=O)C1CCCN(S(=O)(=O)c2cccc3cccnc23)C1 (stereo not drawn) | - | 2.7 | 0 | 0 | 0
CC(=O)Nc1coc2ccc(Br)cc12 | 0 | 0 | 0 | 0 | 0
CCCc1nc(SCc2ccccn2)c2c(=O)n(C)c(=O)n(C)c2n1 | - | 0 | 70.9 | 0 | 0
COc1ccc(-c2ccc(-c3nnc(-c4ccncc4)o3)cc2)cc1 | - | 0 | 0 | 52.9 | 0
Cc1ccc(C(=O)Nc2ccc(S(=O)(=O)N3CCc4ccccc43)cc2)o1 | 0 | 0 | 74 | 0 | 0
O=C(NS(=O)(=O)c1ccccc1)c1ccccc1O | 0 | 0 | 89 | 0 | 0
CC(NC(=O)OC(C)(C)C)C(=O)Oc1cc2oc(=O)cc(-c3ccccc3)c2cc1Cl (stereo not drawn) | 0 | 0 | 0 | 0 | 0
SMILES | PTK2B oligo ant | CYP2C9 act | CYP2C9 inh | CYP2C19 inhib | CYP2C19 activ
COc1ccc(-c2onc(C)c2-c2ccc(C(=O)OC(C)C)o2)c(O)c1 | 0 | 0 | 98 | 98 | 0
Cc1ccc(C)c(NC(=S)NC(NC(=O)N(C)C)C(Cl)(Cl)Cl)c1 (stereo not drawn) | 0 | 0 | 78 | 70 | 0
CCC(C)Sc1nc2ccccc2c(=O)[nH]1 (stereo not drawn) | 0 | - | - | - | -
Fc1ccc(-c2nnn(Cc3nc4ccccc4s3)n2)cc1 | 0 | 0 | 0 | 89 | 0
c1ccc2c3c([nH]c2c1)-c1[nH]ncc1CC3 | 0 | 0 | 67 | 0 | 0
Clc1ccccc1C1CC(c2ccccc2)Nc2ncnn21 (stereo not drawn) | - | 0 | 0 | 0 | 0
FC(F)(F)c1cccc(NC(=S)NCCc2ccccn2)c1 | 0 | 0 | 0 | 0 | 0
COc1ccc(OCCC(=O)NCc2ccccc2)cc1 | 0 | 0 | 0 | 51 | 0
COC(=O)C(C)Sc1nc2c(cnn2-c2ccc(C)cc2)c(=O)[nH]1 (stereo not drawn) | 0 | 0 | 0 | 0 | 0
